# Source: PubChem BioAssay (NCI)
# Compounds without any hit were thinned out: in the full panel of roughly 79,000, 15% have a hit. Values without a mark were called inactive. The source made the active and inactive calls. Cut-off read from the data, not from the text of the source: active = growth inhibition above about 70%; inactive = the rest.
# Columns and labels:
# [1] = NCI Yeast Anticancer Drug Screen. Data for the rad52 strain (AID 147);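 note: 0% = growth of vehicle-treated control cultures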; conditions: S. cerevisiae rad52 mutant growth inhibition, hits give high values
# In short: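 Growth of repair-deficient yeast cells was compared between compound-treated and vehicle-treated cultures to give percent inhibition.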
# [2] = NCI Yeast Anticancer Drug Screen. Data for the wt1 strain (AID 149);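 note: 0% = growth of vehicle-treated wt1 cultures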; conditions: S. cerevisiae wt1 strain (SPY 50644) growth inhibition, hits give high values
# In short: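 Yeast wt1 strain exposed to compounds; growth inhibition measured relative to vehicle-treated controls.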
# [3] = NCI Yeast Anticancer Drug Screen. Data for the rad50EPP+ strain (AID 151);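 note: 0% = growth of vehicle-treated control cultures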; conditions: S. cerevisiae rad50 mutant strain, hits give high values
# In short: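 Measured: growth inhibition of rad50EPP+ yeast. Reference: vehicle-treated controls. Screen uses strains with defined genetic alterations in DNA damage repair or cell cycle control.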
# [4] = NCI Yeast Anticancer Drug Screen. Data for the mgt1 strain (AID 153); conditions: S. cerevisiae mgt1 mutant growth inhibition, hits give high values
# In short: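 Compounds were applied to mgt1 mutant yeast, and growth was then compared against vehicle-treated control cultures to give percent inhibition.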
# [5] = NCI Yeast Anticancer Drug Screen. Data for the rad50 strain (AID 155);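 note: 0% = growth of vehicle-only cultures of the same strain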; conditions: S. cerevisiae rad50 strain growth inhibition, hits give high values
# In short: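 Yeast carrying a defined DNA repair defect were exposed to test compounds, and growth was compared with vehicle-treated controls to give percent inhibition.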
# [6] = NCI Yeast Anticancer Drug Screen. Data for the mec2-1 strain (AID 157); conditions: S. cerevisiae mec2-1 strain, hits give high values
# In short: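 Compounds were applied to mec2-1 yeast cells. Their growth was then compared with that of vehicle-treated cultures to give growth inhibition.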
# [7] = NCI Yeast Anticancer Drug Screen. Data for the rad14 strain (AID 159);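 note: 0% = growth of vehicle-treated control cultures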; conditions: S. cerevisiae rad14 strain growth inhibition, hits give high values
# In short: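 Yeast cells carrying a defined DNA-repair defect were exposed to compounds, and growth inhibition was calculated relative to vehicle-treated control cultures.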
# [8] = NCI Yeast Anticancer Drug Screen. Data for the sgs1 mgt1 strain (AID 161);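 note: 0% = growth of cultures given vehicle only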; conditions: S. cerevisiae sgs1 mgt1 strain, hits give high values
# In short: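 Growth of a repair-deficient yeast mutant was monitored after compound treatment and expressed as inhibition relative to vehicle-treated cultures.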
# [9] = NCI Yeast Anticancer Drug Screen. Data for the CLN2oe strain (AID 163);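 note: 0% = growth of vehicle-only control cultures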; conditions: S. cerevisiae CLN2oe strain, hits give high values
# In short: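 Cells of an engineered yeast line with disturbed cell-cycle regulation are treated with compound. Inhibition of growth is then calculated relative to the vehicle-treated reference.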
# [10] = NCI Yeast Anticancer Drug Screen. Data for the cln2 rad14 strain (AID 165);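 note: 0% = growth equal to vehicle treated cultures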; conditions: S. cerevisiae cln2 rad14 strain, hits give high values
# In short: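 Strain: cln2 rad14 yeast, altered in cell cycle control and DNA damage repair. Read-out: growth inhibition vs vehicle.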
# [11] = NCI Yeast Anticancer Drug Screen. Data for the bub3 strain (AID 167); conditions: S. cerevisiae bub3 mutant strain, hits give high values
# In short: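 Compounds were applied to a genetically altered yeast strain carrying a cell-cycle control defect. Growth inhibition was scored against vehicle-treated controls.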
# [12] = NCI Yeast Anticancer Drug Screen. Data for the wt2 strain (AID 169);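 note: 0% = growth of vehicle-treated yeast cultures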; conditions: S. cerevisiae wt2 strain growth inhibition, hits give high values
# In short: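 Growth of compound-treated yeast is measured and expressed as inhibition relative to vehicle-only controls.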
# [13] = NCI Yeast Anticancer Drug Screen. Data for the mlh1 strain (AID 171);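 note: 0% = growth of vehicle-treated control cultures of the same strain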; conditions: S. cerevisiae mlh1 strain growth inhibition, hits give high values
# In short: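 Test agents were incubated with yeast bearing a defined DNA damage repair or cell cycle control alteration; values are growth inhibition normalised to vehicle-treated cultures.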
# [14] = NCI Yeast Anticancer Drug Screen. Data for the sgs1 strain (AID 173);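 note: 0% = growth of vehicle-only control cultures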; conditions: S. cerevisiae sgs1 mutant, hits give high values
# In short: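 Strain with an altered DNA repair or cell cycle pathway exposed to compound. Growth then measured. Value = inhibition versus vehicle control.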
# [15] = NCI Yeast Anticancer Drug Screen. Data for the mlh1 rad18 strain (AID 175); conditions: S. cerevisiae mlh1 rad18 strain growth inhibition, hits give high values
# In short: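 A repair-deficient yeast strain is exposed to test compound, and growth is scored relative to vehicle-treated controls.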
# [16] = NCI Yeast Anticancer Drug Screen. Data for the rad18 strain (AID 177); conditions: S. cerevisiae rad18 mutant growth inhibition, hits give high values
# In short: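 DNA-repair-defective yeast; compound treatment; growth inhibition scored against vehicle.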
# [17] = at 5.0 µM (retest, dose inferred, filed as 0.5)
# [18] = at 50.0 µM (retest, dose inferred, filed as 5.0)
smiles,measurement,setting,value
Nc1cc(Cl)ccc1Nc1ccccc1,growth inhibition,[1]; at 1.2 µM,-25%
same,growth inhibition,[1]; at 3.7 µM,-22%
same,growth inhibition,[1]; at 11.0 µM,-27%
same,growth inhibition,[1]; at 33.0 µM,-18%
same,growth inhibition,[1]; at 100.0 µM,68%
same,growth inhibition,[2]; at 1.2 µM,-31%
same,growth inhibition,[2]; at 3.7 µM,-26%
same,growth inhibition,[2]; at 11.0 µM,-25%
same,growth inhibition,[2]; at 33.0 µM,-17%
same,growth inhibition,[2]; at 100.0 µM,94% (active)
same,growth inhibition,[3]; at 1.2 µM,-58%
same,growth inhibition,[3]; at 3.7 µM,-21%
same,growth inhibition,[3]; at 11.0 µM,-19%
same,growth inhibition,[3]; at 33.0 µM,28%
same,growth inhibition,[3]; at 100.0 µM,69%
same,growth inhibition,[4]; at 1.2 µM,-25%
same,growth inhibition,[4]; at 3.7 µM,-15%
same,growth inhibition,[4]; at 11.0 µM,-10%
same,growth inhibition,[4]; at 33.0 µM,-1%
same,growth inhibition,[4]; at 100.0 µM,85% (active)
same,growth inhibition,[5]; at 1.2 µM,-21%
same,growth inhibition,[5]; at 3.7 µM,-15%
same,growth inhibition,[5]; [17],60%
same,growth inhibition,[5]; at 11.0 µM,-8%
same,growth inhibition,[5]; at 33.0 µM,16%
same,growth inhibition,[5]; [18],99% (active)
same,growth inhibition,[5]; at 50.0 µM,79.2% (active)
same,growth inhibition,[5]; at 100.0 µM,93% (active)
same,growth inhibition,[6]; at 1.2 µM,-42%
same,growth inhibition,[6]; at 3.7 µM,-6%
same,growth inhibition,[6]; [17],65%
same,growth inhibition,[6]; at 11.0 µM,-49%
same,growth inhibition,[6]; at 33.0 µM,-33%
same,growth inhibition,[6]; [18],99% (active)
same,growth inhibition,[6]; at 50.0 µM,79.8% (active)
same,growth inhibition,[6]; at 100.0 µM,92% (active)
same,growth inhibition,[7]; at 1.2 µM,-7%
same,growth inhibition,[7]; at 3.7 µM,-13%
same,growth inhibition,[7]; at 11.0 µM,-14%
same,growth inhibition,[7]; at 33.0 µM,1%
same,growth inhibition,[7]; at 100.0 µM,87% (active)
same,growth inhibition,[8]; [17],9%
same,growth inhibition,[8]; [18],91% (active)
same,growth inhibition,[8]; at 50.0 µM,83.5% (active)
same,growth inhibition,[9]; at 1.2 µM,5%
same,growth inhibition,[9]; at 3.7 µM,3%
same,growth inhibition,[9]; at 11.0 µM,-1%
same,growth inhibition,[9]; at 33.0 µM,3%
same,growth inhibition,[9]; at 100.0 µM,84% (active)
same,growth inhibition,[10]; [17],24%
same,growth inhibition,[10]; [18],95% (active)
same,growth inhibition,[10]; at 50.0 µM,61.1%
same,growth inhibition,[11]; at 1.2 µM,-21%
same,growth inhibition,[11]; at 3.7 µM,-16%
same,growth inhibition,[11]; [17],20%
same,growth inhibition,[11]; at 11.0 µM,-24%
same,growth inhibition,[11]; at 33.0 µM,-8%
same,growth inhibition,[11]; [18],92% (active)
same,growth inhibition,[11]; at 50.0 µM,84% (active)
same,growth inhibition,[11]; at 100.0 µM,93% (active)
same,growth inhibition,[12]; at 1.2 µM,-15%
same,growth inhibition,[12]; at 3.7 µM,-15%
same,growth inhibition,[12]; at 11.0 µM,-22%
same,growth inhibition,[12]; at 33.0 µM,5%
same,growth inhibition,[12]; at 100.0 µM,95% (active)
same,growth inhibition,[13]; at 1.2 µM,-85%
same,growth inhibition,[13]; at 3.7 µM,-70%
same,growth inhibition,[13]; at 11.0 µM,-31%
same,growth inhibition,[13]; at 33.0 µM,-25%
same,growth inhibition,[13]; at 100.0 µM,79% (active)
same,growth inhibition,[14]; at 1.2 µM,-53%
same,growth inhibition,[14]; at 3.7 µM,-36%
same,growth inhibition,[14]; at 11.0 µM,-35%
same,growth inhibition,[14]; at 33.0 µM,4%
same,growth inhibition,[14]; at 100.0 µM,89% (active)
same,growth inhibition,[15]; [17],62%
same,growth inhibition,[15]; [18],99% (active)
same,growth inhibition,[15]; at 50.0 µM,84% (active)
same,growth inhibition,[16]; at 1.2 µM,-15%
same,growth inhibition,[16]; at 3.7 µM,-39%
same,growth inhibition,[16]; at 11.0 µM,-24%
same,growth inhibition,[16]; at 33.0 µM,-15%
same,growth inhibition,[16]; at 100.0 µM,85% (active)
